These results are taken from PubChem BioAssay.

“And” between values parts separate entries of the source, which are not always exact repeats. Equal values may be shown once. The source made the active and inactive calls. Unless noted, no stated cut-off is given here; in the data, active means parasite load remaining mostly below about 12% (no sharp cut-off); inactive means mostly above about 10%.

Assay [1] can be described thus: glutamate transport activators, MN-1 cells, MN-1 cell line (AID 1612).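 Further: tested at 1 µM final; 0% = mean of DMSO vehicle wells on each plate; positive means more glutamate uptake than control and negative means less.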 Particulars: MN-1 motor neuron cells, stronger effect = higher value.
Assay [2] is described as follows: GFP-Q80 aggregate reduction, neuronal-like cells, cell-based, NGF-treated PC12, GFPQ80 (AID 1614).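 Further: lower means fewer inclusions and 0 means no inclusions at all.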 The note with it: PC12 NGF-treated GFP-polyQ80 inclusion reduction.
Assay [3] can be described thus: 75Q-TubH aggregate inhibition, S. cerevisiae, yeast (AID 1616). The note with it: S. cerevisiae 75Q-TubH polyglutamine aggregation suppression; stronger effect = higher value.
A short description of assay [4]: compounds altering viability of human ES cells (AID 493140; call rule not given here;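 further: cells exposed to compounds for four days before counting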). Particulars: human embryonic stem cell survival screen; stronger effect = higher value.
Assay [5] is described as follows: signal quenchers or enhancers, Cy5 substrate/SSB – biochemical, NIH Clinical Collection, E. coli SSB, artefact control for HCV NS3 helicase inhibitor project (AID 743268; call rule not given here). The note with it: Cy5-oligo bound E. coli SSB, fluorescence interference.
The test system of assay [6] is Hepatitis C virus NS3 helicase. The experiment in a line: blockers of NS3h binding to DNA – biochemical, fluorescence polarization, NIH Clinical Collection, primary screen (AID 743270; call rule not given here). Particulars: NS3 helicase binding to Cy5-dT15 DNA, stronger effect = higher value, concentration not given here.
Assay [7] concerns the target Single-stranded DNA-binding protein (Escherichia coli (strain K12)) (UniProt P0AGE0). Description: SSB-ssDNA binding inhibitors – biochemical, fluorescence polarization, NIH Clinical Collection, counter-screen for HCV NS3 helicase inhibitor project (AID 743271; in the data active means inhibition above about 28%). The note with it: E. coli SSB-DNA binding, stronger effect = higher value, concentration not given here.
Assay [8] is described as follows: compounds distorting NS3 helicase fluorescence signal – biochemical, NIH Clinical Collection, artefact control for HCV NS3 helicase inhibitor project (AID 743272; call rule not given here;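 further: HCV NS3 helicase with a Cy5 labelled single stranded DNA probe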). The note with it: fluorescence interference counterscreen, HCV NS3 helicase assay; stronger effect = lower value.
Assay [9] can be described thus: Wnt pathway potentiators raising nuclear beta-catenin – imaging, WNT3A-conditioned medium, mouse C2C12, NPC library, primary screen (AID 1117326; in the data active means nuclear beta-catenin stimulation mostly above about 4.2%, no sharp cut-off; inactive means mostly below about 10%). Particulars: stronger effect = higher value.
A short description of assay [10]: P. berghei load reduction in hepatocytes – cell-based, HepG2, luciferase luminescence, HepG2 viability, primary screen (AID 624349).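 Further: 100% = mean of DMSO negative control wells on the same plate.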 Particulars: P. berghei liver stage in HepG2, luciferase luminescence, concentration not given here; parasite load remaining: stronger effect = lower value; viability: measured here: HepG2 viability without parasites.
The subject of assay [11] is Hepatitis C virus NS3 helicase. The experiment in a line: blockers of NS3h binding to ssDNA – biochemical, fluorescence polarization, LOPAC1280 library, primary screen (AID 687035; in the data active means inhibition above about 37%). Particulars: Purified HCV NS3 helicase, Cy5-dT15 ssDNA binding fluorescence polarization; stronger effect = higher value; concentration not given here.
Assay [12] in a line: compounds altering Cy5-DNA-NS3h complex signal – biochemical, LOPAC1280, artefact control for HCV NS3 helicase inhibitor project (AID 687037; call rule not given here). Particulars: Cy5-DNA-NS3h complex fluorescence interference counterscreen. For orientation: The purpose of a counterscreen is to sort out artefacts and off-target activity.

One may read the inhibition as the relative decrease from the control value, in per cent. With `CC(=O)NS(=O)(=O)c1ccc(N)cc1`, in assay [1], the glutamate uptake change is 16.9%. In assay [2], this compound registered an inclusion score of 2. Besides, the aggregation suppression score in assay [3] turned out to be 1.16. In addition, the survival in assay [4] is 17.3 (inactive). In addition, the fluorescence ratio was 1.03 (inactive) in assay [5] and 1.01 (inactive) in assay [8]. Moreover, the inhibition in assay [6] is -5% (inactive); in assay [7] it was -5.05% (inactive). The nuclear beta-catenin stimulation in assay [9] (at 10 µM) was -0.3% (inactive); in assay [9] (stimulation, at 2 µM), -0.1%.

As a reminder, the viability is a read-out of living cells in per cent, often relative to untreated cells. In the case of `Nc1cc(-c2ccncc2)c[nH]c1=O`, the glutamate uptake change in [1] is 12.5%. Also, the inclusion score in assay [2] was 2. The aggregation suppression score in assay [3] was 1.17. In addition, the survival in assay [4] is 2.67 (inactive). In addition, in assay [10], the parasite load remaining is 103% (inactive) and the viability is 98.5%. In assay [9] (at 10 µM), the nuclear beta-catenin stimulation was 0.5% (inactive). In [9] (stimulation, at 2 µM), the nuclear beta-catenin stimulation was 1.7%.

For `C[n+]1ccccc1/C=N/O`, the glutamate uptake change in [1] was -3.95%. In assay [2], this compound returned an inclusion score of 2. The compound further yielded an aggregation suppression score in assay [3] of 1.54. Besides, the survival in assay [4] was 5.75 (inactive). The parasite load remaining in assay [10] is 55.9% (inactive) and 86% (inactive) and 126% (inactive). Besides, the viability in assay [10] was 133% and 101% and 76.5%. The fluorescence ratio in assay [5] was 1 (inactive); in assay [8] it was 0.96 (inactive). The results for the inhibition in assay [6] and in assay [7] were -3.18% (inactive) and -0.48% (inactive), respectively. Besides, the nuclear beta-catenin stimulation was -0.7% (inactive) in assay [9] (at 10 µM) and -0.6% in assay [9] (stimulation, at 2 µM).

Regarding `Nc1nc2c(c(=O)[nH]1)N(C=O)C(CNc1ccc(C(=O)N[C@@H](CCC(=O)O)C(=O)O)cc1)CN2` (some centres undefined), the glutamate uptake change in assay [1] was -0.12%. This compound also yielded an inclusion score in assay [2] of 1.5. In [3], this compound had an aggregation suppression score of 2.31. The survival in [4] was 8.17 (inactive). Further, the parasite load remaining in assay [10] was 101% (inactive) and 95.5% (inactive) and 64.5% (inactive). In addition, the viability in assay [10] was 96.6% and 70.1% and 99.2%. In addition, the nuclear beta-catenin stimulation in [9] (at 10 µM) is 1.7% (inactive); in [9] (stimulation, at 2 µM), 4.1%.

Regarding `Cc1cc2cc3c(C)cc(=O)oc3c(C)c2o1`, in assay [1], the glutamate uptake change was -15.5%. Further, the inclusion score in [2] came to 2. This compound had an aggregation suppression score in assay [3] of 0.635. Besides, in [4], the survival is 6 (inactive). Also, in assay [10], the parasite load remaining was 179% (inactive) and 284% (inactive) and 171% (inactive). For the same compound, in [10], the viability is 95.9% and 75.4% and 91.9%. For the same compound, the nuclear beta-catenin stimulation in assay [9] (at 10 µM) was 2.9% (inactive); in assay [9] (stimulation, at 2 µM) it was 0.1%.

For `Cc1ccccc1N1C(=O)c2cc(S(N)(=O)=O)c(Cl)cc2NC1C` (centres undefined), in [1], the glutamate uptake change worked out at 2.13%. The compound also showed an inclusion score in assay [2] of 2. In assay [3], this compound had an aggregation suppression score of 1.18. The survival in assay [4] was 25.6 (inactive). Also, the inhibition in assay [11] was 1% (inactive). Besides, in [12], the fluorescence ratio (interference) is 1 (inactive). Moreover, the nuclear beta-catenin stimulation in assay [9] (at 10 µM) was -0.4% (inactive); in [9] (stimulation, at 2 µM) it was 1.1%.

Consider `CCN(CC)CCNC(=O)c1cc(Br)c(N)cc1OC`, for which the glutamate uptake change in assay [1] is -4.45%. Besides, the inclusion score in [2] turned out to be 2. The compound further showed an aggregation suppression score in assay [3] of 1.35. The survival in assay [4] was 5.42 (inactive). Also, the parasite load remaining in assay [10] was 69.3% (inactive) and 155% (inactive). Besides, the viability in assay [10] is 93.9% and 89.2%. Also, the nuclear beta-catenin stimulation in assay [9] (at 10 µM) was 3.8% (inactive); in assay [9] (stimulation, at 2 µM), -1%.

Consider `Nc1ccc(S(=O)(=O)Nc2cnc3ccccc3n2)cc1`, for which the glutamate uptake change in assay [1] amounted to 6.13%. The inclusion score in assay [2] is 2. The same compound came in with an aggregation suppression score in [3] of 1.52. Also, in [4], the survival was 3.75 (inactive). The parasite load remaining in assay [10] was 113% (inactive) and 43.6% (inactive). In addition, in assay [10], the viability is 98.9% and 97%. Further, the nuclear beta-catenin stimulation was -0.3% (inactive) in assay [9] (at 10 µM) and 0.7% in [9] (stimulation, at 2 µM).

For the compound `CC(N)CCCC(C)(C)O` (centres undefined), the glutamate uptake change in assay [1] was -4.36%. The inclusion score in [2] worked out at 2. The compound further displayed an aggregation suppression score in [3] of 1.46. In addition, in [4], the survival is 21.5 (inactive). In addition, in assay [10], the parasite load remaining is 31.8% (inactive) and 120% (inactive) and 114% (inactive); the viability was 50.3% and 90.2% and 93.5%. Besides, the nuclear beta-catenin stimulation in assay [9] (at 10 µM) was 2.3% (inactive). The nuclear beta-catenin stimulation in assay [9] (stimulation, at 2 µM) was found to be 1.6%.

Take `Cn1c([N+](=O)[O-])cnc1COC(N)=O`: in assay [1], the glutamate uptake change came out at 17%. Further, in assay [2], the inclusion score stood at 2. The compound further registered an aggregation suppression score in [3] of 1.36. Also, in assay [4], the survival was 19.5 (inactive). In assay [10], the parasite load remaining is 74.3% (inactive) and 117% (inactive) and 35.4% (inactive); the viability is 101% and 70.6% and 91.7%. Further, in assay [9] (at 10 µM), the nuclear beta-catenin stimulation is 0.1% (inactive). Moreover, the nuclear beta-catenin stimulation in assay [9] (stimulation, at 2 µM) is 0.6%.

In the case of `CC1(C)OC(=O)NC1=O`, the glutamate uptake change in assay [1] is 12.7%. The compound also showed an inclusion score in assay [2] of 2. For the same compound, the aggregation suppression score in assay [3] amounted to 1.01. Besides, the survival in assay [4] was 9.33 (inactive). In [10], the parasite load remaining is 76.1% (inactive) and 103% (inactive) and 63.9% (inactive); the viability is 96.6% and 74.2% and 92.6%. In assay [9] (at 10 µM), the nuclear beta-catenin stimulation is 1.7% (inactive). The nuclear beta-catenin stimulation in assay [9] (stimulation, at 2 µM) came out at 2.2%.

Take `COc1c2occc2c(OC)c2c(=O)cc(C)oc12`: in [1], the glutamate uptake change was -7.03%. Moreover, in assay [2], the inclusion score is 2. The compound further displayed an aggregation suppression score in assay [3] of 0.597. Also, the survival in [4] was 22.1 (inactive). In [10], the parasite load remaining was 32.5% (inactive) and 95.1% (inactive); the viability is 48.9% and 88.8%. In addition, the nuclear beta-catenin stimulation in [9] (at 10 µM) was 2.2% (inactive). Also, the nuclear beta-catenin stimulation in assay [9] (stimulation, at 2 µM) was 0.4%.

Turning to `C[N+]12CCC(CC1)C(OC(=O)C(O)(c1ccccc1)c1ccccc1)C2` (centres undefined), the glutamate uptake change in [1] is -0.25%. In addition, the inclusion score in assay [2] stood at 2. The aggregation suppression score in assay [3] is 1.21. Besides, the survival in [4] is 4.17 (inactive). Also, in assay [10], the parasite load remaining was 89.9% (inactive) and 72% (inactive) and 63.2% (inactive); the viability was 98.6% and 73% and 99.2%. For the same compound, the nuclear beta-catenin stimulation in assay [9] (at 10 µM) was 1.4% (inactive). Moreover, in assay [9] (stimulation, at 2 µM), the nuclear beta-catenin stimulation was determined as 1.9%.

Take `CCn1cc(C(=O)O)c(=O)c2cnc(N3CCNCC3)nc21`: the glutamate uptake change in assay [1] is -1.23%. Further, the inclusion score in assay [2] was determined as 2. The compound further yielded an aggregation suppression score in assay [3] of 1.16. In assay [4], the survival was 5.25 (inactive). For the same compound, in [10], the parasite load remaining is 87.7% (inactive) and 144% (inactive); the viability is 98.7% and 73%. Further, in assay [9] (at 10 µM), the nuclear beta-catenin stimulation is 1.9% (inactive). For the same compound, the nuclear beta-catenin stimulation in [9] (stimulation, at 2 µM) stood at 4.3%.

Regarding `Cn1c(=O)c2c(ncn2CCO)n(C)c1=O`, in [1], the glutamate uptake change worked out at 2.77%. In addition, the inclusion score in [2] was 2. In [3], this compound registered an aggregation suppression score of 1.2. Moreover, the survival in [4] is 29.2 (inactive). Also, in assay [10], the parasite load remaining was 29.7% (inactive) and 108% (inactive); the viability was 47.6% and 91.1%. Besides, in assay [9] (at 10 µM), the nuclear beta-catenin stimulation was 2.5% (inactive). For the same compound, the nuclear beta-catenin stimulation in assay [9] (stimulation, at 2 µM) came out at 1.4%.

`CCCCC1(COC(=O)CCC(=O)O)C(=O)N(c2ccccc2)N(c2ccccc2)C1=O`: the glutamate uptake change in [1] was -2.57%. The compound further came in with an inclusion score in assay [2] of 2. Also, the aggregation suppression score in assay [3] turned out to be 0.747. The survival in [4] was 3.58 (inactive). In assay [10], the parasite load remaining is 87.9% (inactive) and the viability came to 101%. Also, the nuclear beta-catenin stimulation in [9] (at 10 µM) was 6.3% (inactive). For the same compound, the nuclear beta-catenin stimulation in [9] (stimulation, at 2 µM) was 4.7%.
